Source: PubChem BioAssay
Calls of active or inactive are those of the source.

Columns and labels:
Albumin (Bos taurus) = Albumin (Bos taurus) (UniProt P02769); experiment: bovine serum albumin binders on microarray, profiling panel, artefact control for SMM control protein annotation, biochemical, small-molecule microarray, Alexa647 label, 635/667 nm fluorescence (AID 1118); details: BSA-A647 binding, fluorescence 635 nm, higher = more signal;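 further: score merges 667 nm emission intensity and signal-to-noise per printed compound spot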
Sequence of Albumin (Bos taurus) (P02769 whole entry, looked up): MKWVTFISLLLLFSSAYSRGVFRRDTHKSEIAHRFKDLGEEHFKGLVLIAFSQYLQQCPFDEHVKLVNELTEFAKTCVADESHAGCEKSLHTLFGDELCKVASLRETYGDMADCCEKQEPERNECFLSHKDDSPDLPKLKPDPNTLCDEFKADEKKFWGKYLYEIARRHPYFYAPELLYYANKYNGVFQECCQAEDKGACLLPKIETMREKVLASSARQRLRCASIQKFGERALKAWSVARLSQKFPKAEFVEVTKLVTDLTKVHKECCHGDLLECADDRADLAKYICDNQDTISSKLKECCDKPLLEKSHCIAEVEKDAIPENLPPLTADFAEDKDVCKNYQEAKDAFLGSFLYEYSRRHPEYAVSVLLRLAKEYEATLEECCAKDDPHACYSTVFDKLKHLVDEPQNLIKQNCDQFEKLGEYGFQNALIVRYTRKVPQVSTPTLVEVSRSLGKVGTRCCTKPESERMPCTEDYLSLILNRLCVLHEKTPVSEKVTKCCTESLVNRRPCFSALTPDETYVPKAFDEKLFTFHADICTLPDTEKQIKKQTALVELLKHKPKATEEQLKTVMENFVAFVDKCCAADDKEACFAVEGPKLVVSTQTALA

[1] = small-molecule microarray binders of probe aXIP, primary screen, biochemical, NeuroSMM set, 635/667 nm fluorescence (AID 1119); details: higher = more signal, called active from +8 up or from −8 down;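 further: probe is the protein aXip251-270 applied at 1 µg/mL to compound-printed slides; binding of probe to printed compounds measured as 667 nm fluorescence plus signal to noise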
[2] = small-molecule binders of probe aNOTCH3, primary screen, biochemical, small-molecule microarray, 635/667 nm fluorescence (AID 1120); details: higher = more signal;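 further: probe is a biotin-tagged antibody raised against NOTCH3 rather than NOTCH3 protein; score merges spot fluorescence near 667 nm with spot signal to noise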
[3] = small-molecule binders of probe aNOTCH2, primary screen, biochemical, small-molecule microarray, 635/667 nm fluorescence (AID 1121); details: higher = more signal;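 further: score merges feature fluorescence read at 667 nm with its signal to noise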
[4] = biological target: Carbonic anhydrase 2 (Homo sapiens) (UniProt P00918); experiment: CAII small-molecule binders, profiling panel, biochemical, small-molecule microarray, Alexa647-labelled CAII (AID 1122); details: CAII-A647 binding fluorescence, higher = more signal
[5] = COS7 lysate on small-molecule microarray, probe aHis, 635 nm (AID 1123); details: COS7 cell lysate, fluorescence, higher = more signal;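 further: z-score combines 667nm fluorescence intensity with signal-to-noise per printed compound spot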
[6] = compound binding in COS7 lysate, probe aLAP1, primary screen, cell lysate, small-molecule microarray (AID 1124); details: probe aLAP1, fluorescence, higher = more signal;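 further: lysate comes from COS7 cells expressing LAP1 and is applied at 0.3 µg/mL; score merges spot fluorescence near 667 nm with signal-to-noise over triplicate slides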
Sam68 (KHDRBS1) = experiment: Sam68 small-molecule binders, primary screen, biochemical, small-molecule microarray, 635 nm fluorescence (AID 1125); details: small-molecule microarray binding, higher = more signal;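 further: score merges 667 nm channel intensity with signal to noise over triplicate slides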
[7] = system: Chordin-like protein 2 (CHRDL2); experiment: CHRDL2 small-molecule binders, primary screen, biochemical, small-molecule microarray, 635 nm fluorescence (AID 1126); details: small-molecule microarray binding, fluorescence 635 nm; higher = more signal;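 further: printed compound slides probed with Chrdl2 protein at 4 µg/mL for 1 h at 4 C; score merges 667 nm emission intensity with signal to noise over three replicate slides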
[8] = biological target: Concanavalin-A (Canavalia ensiformis) (UniProt P02866); experiment: ConA small-molecule binders, primary screen, artefact control for SMM control protein annotation, biochemical, small-molecule microarray, Alexa647 label, 635 nm (AID 1127); details: ConA-A647 binding fluorescence, higher = more signal;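 further: z combines 667 nm emission intensity with signal-to-noise across three replicate slides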
Sequence of Concanavalin-A (Canavalia ensiformis) (P02866 whole entry, looked up): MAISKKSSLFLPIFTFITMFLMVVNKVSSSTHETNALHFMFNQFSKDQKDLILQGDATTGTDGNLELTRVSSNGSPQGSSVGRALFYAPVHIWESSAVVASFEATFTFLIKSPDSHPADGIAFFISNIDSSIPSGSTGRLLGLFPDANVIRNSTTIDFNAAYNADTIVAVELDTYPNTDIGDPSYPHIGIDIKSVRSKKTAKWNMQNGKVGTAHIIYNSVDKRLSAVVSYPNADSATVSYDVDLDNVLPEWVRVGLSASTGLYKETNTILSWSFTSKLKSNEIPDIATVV

[9] = anti-His antibody binders, primary screen, artefact control for SMM control protein annotation, biochemical, small-molecule microarray, 635 nm fluorescence (AID 1128); details: anti-His Alexa647 antibody binding, higher = more signal;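 further: score merges feature fluorescence with signal-to-noise for each printed compound spot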
[10] = system: Human papillomavirus type 1a E7 protein (residues 1-88); experiment: HPV1a E7 small-molecule binders, primary screen, biochemical, small-molecule microarray, residues 1-88, 635 nm (AID 1129); details: small-molecule microarray binding, fluorescence 635 nm; higher = more signal
[11] = biological target: Focal adhesion kinase 1 (Homo sapiens) (UniProt Q05397); experiment: small-molecule microarray binders of FAK, primary screen, biochemical, 635/667 nm fluorescence, BSA, DTT (AID 1130); details: PTK2 binding, 635 nm fluorescence, higher = more signal;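 further: composite of spot emission at 667 nm and signal to noise over triplicate slides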
Sequence of Focal adhesion kinase 1 (Homo sapiens) (Q05397 whole entry, looked up): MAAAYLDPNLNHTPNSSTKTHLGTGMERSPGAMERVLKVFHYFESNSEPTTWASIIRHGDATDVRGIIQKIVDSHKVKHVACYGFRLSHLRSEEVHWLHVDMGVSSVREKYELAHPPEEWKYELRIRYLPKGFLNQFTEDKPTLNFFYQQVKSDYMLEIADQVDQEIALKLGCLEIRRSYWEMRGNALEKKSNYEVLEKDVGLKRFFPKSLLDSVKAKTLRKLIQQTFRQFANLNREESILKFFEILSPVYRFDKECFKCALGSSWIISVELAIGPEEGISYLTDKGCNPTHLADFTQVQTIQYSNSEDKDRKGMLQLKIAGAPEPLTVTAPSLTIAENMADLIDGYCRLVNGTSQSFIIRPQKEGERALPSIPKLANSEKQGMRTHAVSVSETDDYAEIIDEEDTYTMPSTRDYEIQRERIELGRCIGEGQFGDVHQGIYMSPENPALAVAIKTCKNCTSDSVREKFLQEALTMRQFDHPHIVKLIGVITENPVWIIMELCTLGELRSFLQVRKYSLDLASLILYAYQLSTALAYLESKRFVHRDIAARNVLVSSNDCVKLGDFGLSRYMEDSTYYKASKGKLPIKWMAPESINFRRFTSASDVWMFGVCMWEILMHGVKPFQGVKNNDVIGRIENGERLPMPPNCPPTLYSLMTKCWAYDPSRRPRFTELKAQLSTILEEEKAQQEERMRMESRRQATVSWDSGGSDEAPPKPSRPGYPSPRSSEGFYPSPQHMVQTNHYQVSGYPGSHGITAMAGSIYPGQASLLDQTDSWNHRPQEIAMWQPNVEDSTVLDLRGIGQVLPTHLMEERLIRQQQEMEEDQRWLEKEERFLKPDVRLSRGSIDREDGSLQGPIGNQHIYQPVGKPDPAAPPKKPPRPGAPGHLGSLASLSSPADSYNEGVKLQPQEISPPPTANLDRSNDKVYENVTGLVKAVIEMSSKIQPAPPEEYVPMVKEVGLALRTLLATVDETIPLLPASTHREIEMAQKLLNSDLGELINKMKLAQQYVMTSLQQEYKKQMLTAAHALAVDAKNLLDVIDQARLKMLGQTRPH

[12] = system: Fibrinogen (Alexa647-labelled); experiment: fibrinogen binders on compound microarrays, profiling panel, artefact control for SMM control-protein annotation, biochemical, small-molecule microarray, 635/667 nm fluorescence (AID 1131); details: fibrinogen-A647 binding fluorescence, higher = more signal;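 further: z-score merges 667 nm fluorescence with per-spot signal-to-noise over triplicate slides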
[13] = biological target: Follistatin (Homo sapiens) (UniProt P19883); experiment: follistatin binders on small-molecule microarrays, primary screen, biochemical, small-molecule microarray, 635/667 nm fluorescence (AID 1132); details: FST binding, 635 nm fluorescence, higher = more signal
Sequence of Follistatin (Homo sapiens) (P19883 whole entry, looked up): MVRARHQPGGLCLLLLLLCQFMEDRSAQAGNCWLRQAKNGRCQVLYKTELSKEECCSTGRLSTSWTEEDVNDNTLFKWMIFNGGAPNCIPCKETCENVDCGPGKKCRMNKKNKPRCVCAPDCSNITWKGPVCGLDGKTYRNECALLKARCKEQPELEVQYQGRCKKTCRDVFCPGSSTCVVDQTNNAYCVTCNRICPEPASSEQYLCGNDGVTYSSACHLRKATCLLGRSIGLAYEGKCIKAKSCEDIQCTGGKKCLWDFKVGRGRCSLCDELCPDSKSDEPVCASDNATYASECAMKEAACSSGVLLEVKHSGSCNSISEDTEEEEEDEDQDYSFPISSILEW

[14] = biological target: Fibroblast growth factor 2 (Homo sapiens) (UniProt P09038); experiment: FGF2 binders on small-molecule microarrays, primary screen, biochemical, small-molecule microarray, 635/667 nm fluorescence (AID 1133); details: small-molecule microarray binding, FGF2, fluorescence 635/667; higher = more signal
Sequence of Fibroblast growth factor 2 (Homo sapiens) (P09038 whole entry, looked up): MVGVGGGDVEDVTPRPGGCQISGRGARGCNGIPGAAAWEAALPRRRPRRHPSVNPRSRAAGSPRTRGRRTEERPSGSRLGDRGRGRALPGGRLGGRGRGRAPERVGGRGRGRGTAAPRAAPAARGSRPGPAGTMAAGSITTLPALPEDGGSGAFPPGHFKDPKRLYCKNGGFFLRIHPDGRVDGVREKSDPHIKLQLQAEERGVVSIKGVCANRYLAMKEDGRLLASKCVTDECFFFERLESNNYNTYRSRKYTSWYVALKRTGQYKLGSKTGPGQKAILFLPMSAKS

[15] = mitochondrial membrane potential change in A549 cells, profiling panel, cell-based, JC-1 fluorescence, basal, 24 h, 100 nL (AID 1138); details: higher = more signal;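 further: A549 lung adenocarcinoma cells under basal conditions with no added stimulus; test concentration not given here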
Lefty1 = Lefty1 binders on small-molecule microarrays, primary screen, biochemical, small-molecule microarray, 635/667 nm fluorescence (AID 1139); details: small-molecule microarray binding, fluorescence 635/667; higher = more signal
[16] = system: wheat germ agglutinin (Triticum aestivum), Alexa647-labelled; experiment: wheat germ agglutinin binders on compound microarrays, profiling panel, artefact control for SMM control-protein annotation, biochemical, small-molecule microarray, 635/667 nm fluorescence (AID 1140); details: WGA-A647 binding, 635 nm fluorescence, higher = more signal;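 further: score merges 667 nm feature emission with signal to noise over triplicate slides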
[17] = biological target: Luciferin 4-monooxygenase (Photinus pyralis) (UniProt P08659); experiment: firefly luciferase enzyme inhibitors, primary screen, biochemical, luminescence, purified enzyme, 2006 set (AID 1141); details: SteadyGlo luminescence, 30 min, higher = more signal, called active from +8 up or from −8 down;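 further: cell-free assay with purified firefly luciferase at 100 ng per well in PBS; test concentration not given here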
Sequence of Luciferin 4-monooxygenase (Photinus pyralis) (P08659 whole entry, looked up): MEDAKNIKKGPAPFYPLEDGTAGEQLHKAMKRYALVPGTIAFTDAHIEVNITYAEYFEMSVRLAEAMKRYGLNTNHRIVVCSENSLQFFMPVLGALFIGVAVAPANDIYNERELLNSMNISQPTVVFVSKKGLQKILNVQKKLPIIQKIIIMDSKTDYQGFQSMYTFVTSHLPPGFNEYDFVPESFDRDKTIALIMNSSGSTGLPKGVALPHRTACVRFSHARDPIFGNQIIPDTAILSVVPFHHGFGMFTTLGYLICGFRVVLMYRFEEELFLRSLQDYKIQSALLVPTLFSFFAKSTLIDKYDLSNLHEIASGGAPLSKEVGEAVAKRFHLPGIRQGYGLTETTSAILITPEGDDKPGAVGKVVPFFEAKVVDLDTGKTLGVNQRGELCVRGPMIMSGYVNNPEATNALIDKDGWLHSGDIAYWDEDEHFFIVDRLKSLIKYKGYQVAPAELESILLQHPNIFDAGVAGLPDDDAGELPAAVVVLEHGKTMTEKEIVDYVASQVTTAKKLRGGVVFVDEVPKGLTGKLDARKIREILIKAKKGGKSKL

| SMILES | composite z-score (Albumin (Bos taurus)) | composite Z-score [1] | composite z-score [2] | composite z-score [3] | composite z-score [4] | composite z-score [5] | composite z-score [6] | composite z-score (Sam68 (KHDRBS1)) | composite z-score [7] | composite z-score [8] | composite z-score [9] | composite z-score [10] | composite z-score [11] | composite z-score [12] | composite z-score [13] | composite z-score [14] | z-score [15] | composite z-score (Lefty1) | composite z-score [16] | z-score [17] |
| --- | --- | --- | --- | --- | --- | --- | --- | --- | --- | --- | --- | --- | --- | --- | --- | --- | --- | --- | --- | --- |
| CON(C)C(=O)c1nnc2c(n1)[nH]c1ccccc12 | 0.795 | 0.0617 (inactive) | -0.0765 | -0.167 | 0.464 | 0.128 | 1.02 | 0.129 | 0.493 | 0.293 | 0.459 | 0.607 | 0.137 | 0.471 | 0.545 | 0.635 | -0.448 | 0.596 | 0.816 | -2.33 (inactive) |
| CO[C@@H]1COC(=O)CC=C[C@H](C)[C@H](OC)COC(=O)[C@@H]2CCCN2C(=O)CC=C[C@H]1C | -0.568 | 0.598 (inactive) | -0.116 | -0.154 | -0.623 | -0.301 | 0.569 | 0.442 | 1.44 | -0.371 | -0.51 | -0.838 | -0.226 | -2.24 | 1.38 | 1.69 | -0.213 | 1.45 | -1.11 | -0.577 (inactive) |
| CO[C@@H]1C=CCC(=O)N[C@@H](C)C(=O)OC[C@@H](OC)[C@H](C)C=CCC(=O)OC[C@H]1C | -1.01 | 0.914 (inactive) | -0.0967 | -0.123 | -0.689 | -1.2 | 0.0645 | 0.451 | 1.49 | -1.09 | 0.207 | -0.724 | -0.397 | -0.556 | 1.39 | 0.615 | 1.04 | 1.59 | -0.87 | -0.461 (inactive) |
| CCCNC(=O)OC[C@H]1O[C@H](CCON=C2c3cc(OC)ccc3O[C@H](c3cccc(OC)c3)[C@H]2O)C=C[C@@H]1Oc1ccc(OC)cc1 | 0.491 | 3.22 (inactive) | 0.219 | 0.0889 | 0.137 | 1.24 | 0.812 | 0.956 | 0.366 | 0.493 | 2.07 | 0.824 | 0.222 | 0.618 | 0.418 | 1.11 | 1.2 | 0.292 | 0.228 | 0.652 (inactive) |
| CC(=O)OC[C@H]1O[C@H](CC=NOCC[C@@H]2C=C[C@H](OC(C)=O)[C@@H](COC(C)=O)O2)C=C[C@@H]1OC(C)=O | -0.076 | -0.69 (inactive) | 0.127 | -0.165 | -0.146 | -0.489 | -0.099 | 1.29 | 0.973 | 0.304 | 1.77 | 0.642 | -0.216 | -0.305 | 0.447 | 1.02 | -0.6 | 1.29 | -0.111 | 0.966 (inactive) |
| CCOC(=O)[C@H](CC(C)C)NC(=O)CCC1CC(OC(=O)NCCc2ccc(F)cc2)CC2(CCCC(COC(=O)NCCCN3CCCC3=O)O2)O1 (stereo not given in full) | 0.353 | 0.0886 (inactive) | -0.179 | -0.0839 | 0.325 | 0.619 | 0.16 | 0.883 | 0.473 | 0.0423 | 0.969 | 0.635 | 0.0501 | 0.958 | 1.25 | 0.304 | -0.114 | 0.766 | 0.205 | 0.564 (inactive) |
| C=CC[C@@H]1C=C[C@H](ON=CC[C@@H]2C=C[C@H](OC(C)=O)[C@@H](COC(C)=O)O2)[C@@H](CO)O1 | 0.0919 | -0.0027 (inactive) | 0.164 | 0.0219 | 0.197 | 0.312 | 0.0839 | 1.29 | 0.441 | 0.823 | 1.37 | 0.915 | -0.0825 | 0.991 | 0.538 | 0.945 | -0.0536 | 0.918 | 0.566 | 0.328 (inactive) |
| COC(=O)CC=C[C@@H](C)[C@@H](C=NOC[C@@H](O)COCc1ccco1)OC | -0.15 | -2 (inactive) | -0.262 | -0.14 | -0.134 | -0.452 | 0.0649 | -0.684 | 1.36 | -0.619 | 1.46 | -0.464 | -0.354 | -1.2 | 1.15 | 0.509 | 0.662 | 1.02 | -0.83 | -1.3 (inactive) |
| C[C@@H](c1ccccc1)N1C(=O)[C@H]2[C@H]3[C@H](O)[C@H](O)CC(=NNC(=O)OCc4ccccc4)[C@@H]3CC[C@H]2C1=O | 0.517 | 0.581 (inactive) | -0.0647 | -0.148 | -0.191 | -0.231 | -0.723 | 0.723 | 1.45 | -0.569 | -0.23 | -1.01 | 0.37 | -0.864 | 1.43 | 1.66 | -0.383 | 1.39 | -0.212 | 0.574 (inactive) |
| CC(C)=NO[C@H](C)c1cn([C@@H]2COC[C@H]2O)nn1 | 0.392 | -0.679 (inactive) | 0.0694 | -0.147 | 0.0793 | 0.0027 | 0.191 | 0.317 | 0.655 | 0.139 | 0.106 | 0.661 | 0.335 | 0.187 | 0.349 | 0.594 | 0.027 | 0.718 | -0.038 | 0.0821 (inactive) |
| CCOC(=O)[C@H](CC(C)C)NC(=O)CCC1CC(OC(=O)NCc2ccc3c(c2)OCO3)CC2(CCCC(COC(=O)NCCc3ccc(Cl)cc3)O2)O1 (stereo not given in full) | 0.619 | -0.232 (inactive) | 0.0116 | -0.159 | 0.232 | 0.817 | 0.127 | 1.11 | 0.359 | -0.0326 | 0.141 | 0.653 | 0.0146 | -0.092 | 0.62 | 0.671 | 0.387 | 1.14 | 0.669 | 0.621 (inactive) |
